Results from PubChem BioAssay (EPA / NIEHS).
Values joined by “and” are separate entries in the source; they are usually repeats but may differ in a detail not shown here. Equal values may be shown once. Some structures have more than one record in an assay (separate samples or runs), and their calls can disagree. Active and inactive are the calls of the source. Rule for the calls: active = hit-call score of the fitted dose curve at least 0.9, where 1 is the maximum; inactive = score below 0.9.

Assays:
[1] = ATG_GRE_CIS: Attagene CIS-FACTORIAL HepG2 Assay for human Glucocorticoid Response Elements (GRE) (AID 2282947); settings: HepG2 GRE cis-reporter, Attagene multiplex mRNA; actives raise or lower the signal
Outline: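 HepG2, transient cis-reporter transfection, 24 h. Reporter mRNA: RT-PCR then CE, fluorescence. Fit both directions vs DMSO.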

[2] = ATG_ISRE_CIS: Attagene CIS-FACTORIAL HepG2 Assay for human Interferon Regulatory Factor 1 (IRF1) binding to an Interferon-Stimulated Response Element (ISRE) (AID 2282948); settings: HepG2 ISRE cis-reporter (Attagene), mRNA transcription readout; actives raise or lower the signal
Outline: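 Endogenous transcription factor activity read as reporter transcript abundance via RT-PCR and capillary electrophoresis. HepG2 cells transiently transfected, 24 h chemical exposure. Gain or loss fitted against DMSO baseline.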

[3] = ATG_M_32_CIS: Attagene CIS-FACTORIAL HepG2 Assay for M32 Transcription Factor (Internal Marker) (AID 2282949); settings: HepG2 Attagene cis-factorial M32 reporter, mRNA; actives raise or lower the signal;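 note: background control marker of the multiplexed CIS panel rather than a real target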
Outline: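 Transient MRTU transfection of HepG2; 24 h compound treatment; TriZol RNA, oligo(dT) RT, reporter PCR, 6-FAM primer extension, HpaI cut, CE. Gain/loss of signal vs DMSO.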

[4] = ATG_M_06_CIS: Attagene CIS-FACTORIAL HepG2 Assay for M06 Transcription Factor (Internal Marker) (AID 2282950); settings: HepG2 Attagene CIS-FACTORIAL M06 internal marker reporter; actives raise or lower the signal
Outline: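 Measured 24 h post-dosing in transiently transfected HepG2 cells, this internal-marker endpoint reports reporter mRNA via RT-PCR with fluorescent primer extension and capillary electrophoresis. DMSO served as negative control and baseline for bidirectional fitting.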

[5] = biological target: Hypoxia-inducible factor 1-alpha (Homo sapiens) (UniProt Q16665); experiment: ATG_HIF1a_CIS: Attagene CIS-FACTORIAL HepG2 Assay for human Hypoxia Inducible Factor 1 (HIF1A) (AID 2282951); settings: HepG2 Attagene cis-factorial HIF1a reporter transcription; actives raise or lower the signal
Sequence of Hypoxia-inducible factor 1-alpha (Homo sapiens) (Q16665 whole entry, looked up): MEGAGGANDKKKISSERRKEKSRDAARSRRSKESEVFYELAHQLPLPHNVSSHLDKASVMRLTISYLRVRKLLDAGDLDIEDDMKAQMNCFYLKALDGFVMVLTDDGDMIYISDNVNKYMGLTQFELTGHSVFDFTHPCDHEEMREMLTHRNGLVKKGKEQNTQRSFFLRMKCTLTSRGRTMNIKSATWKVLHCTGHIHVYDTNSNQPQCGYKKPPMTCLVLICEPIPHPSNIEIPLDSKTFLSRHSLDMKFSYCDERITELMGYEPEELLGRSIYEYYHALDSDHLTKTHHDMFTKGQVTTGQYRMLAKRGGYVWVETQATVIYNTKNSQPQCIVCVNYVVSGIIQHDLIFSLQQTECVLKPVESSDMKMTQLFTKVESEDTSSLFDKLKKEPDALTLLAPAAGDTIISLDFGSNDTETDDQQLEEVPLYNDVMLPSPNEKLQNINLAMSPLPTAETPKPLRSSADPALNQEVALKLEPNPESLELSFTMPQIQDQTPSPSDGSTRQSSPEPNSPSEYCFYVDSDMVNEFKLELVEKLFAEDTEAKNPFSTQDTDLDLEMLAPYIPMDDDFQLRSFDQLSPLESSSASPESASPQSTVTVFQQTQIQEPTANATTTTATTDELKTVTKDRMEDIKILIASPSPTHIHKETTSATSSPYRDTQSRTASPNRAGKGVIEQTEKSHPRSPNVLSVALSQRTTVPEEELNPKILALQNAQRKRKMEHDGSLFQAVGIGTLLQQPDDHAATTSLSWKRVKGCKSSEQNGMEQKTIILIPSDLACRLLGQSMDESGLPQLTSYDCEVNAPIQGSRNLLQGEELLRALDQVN
Outline: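 RT-PCR/capillary electrophoresis fluorescence readout of reporter transcripts from endogenous-TF-driven cis elements in transfected HepG2 cells, 24 h exposure; activity fitted in both directions against DMSO controls.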

[6] = biological target: Hepatocyte nuclear factor 6 (Homo sapiens) (UniProt Q9UBC0); experiment: ATG_HNF6_CIS: Attagene CIS-FACTORIAL HepG2 Assay for human Hepatocyte Nuclear Factor 6 (HNF6) (AID 2282952); settings: HepG2 Attagene cis-factorial HNF6 reporter transcription; actives raise or lower the signal
Sequence of Hepatocyte nuclear factor 6 (Homo sapiens) (Q9UBC0 whole entry, looked up, the tested form may be a part): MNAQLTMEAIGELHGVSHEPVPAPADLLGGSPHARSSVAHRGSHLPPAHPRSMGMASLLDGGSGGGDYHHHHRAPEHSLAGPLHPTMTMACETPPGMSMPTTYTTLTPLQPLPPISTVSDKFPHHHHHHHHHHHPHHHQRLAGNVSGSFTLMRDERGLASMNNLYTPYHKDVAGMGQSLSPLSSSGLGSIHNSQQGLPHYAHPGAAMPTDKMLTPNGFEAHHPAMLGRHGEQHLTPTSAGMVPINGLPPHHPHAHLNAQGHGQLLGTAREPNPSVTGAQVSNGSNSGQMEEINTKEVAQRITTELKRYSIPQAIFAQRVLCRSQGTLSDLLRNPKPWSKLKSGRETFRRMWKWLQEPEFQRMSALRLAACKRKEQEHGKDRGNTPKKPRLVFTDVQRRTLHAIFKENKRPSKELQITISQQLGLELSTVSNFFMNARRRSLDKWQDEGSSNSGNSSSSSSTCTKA
Outline: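 Using cis-element reporters in HepG2 liver cells, the assay tracks endogenous factor-driven transcription 24 h post-dosing. Signal comes from 6-FAM-labelled, HpaI-digested RT-PCR fragments, with gain or loss scored against DMSO.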

[7] = biological target: Heat shock factor protein 1 (Homo sapiens) (UniProt Q00613); experiment: ATG_HSE_CIS: Attagene CIS-FACTORIAL HepG2 Assay for human Heat Shock Transcription Factor 1 (HSE) (AID 2282953); settings: HepG2 HSE cis-reporter, Attagene RNA transcription; actives raise or lower the signal
Sequence of Heat shock factor protein 1 (Homo sapiens) (Q00613 whole entry, looked up): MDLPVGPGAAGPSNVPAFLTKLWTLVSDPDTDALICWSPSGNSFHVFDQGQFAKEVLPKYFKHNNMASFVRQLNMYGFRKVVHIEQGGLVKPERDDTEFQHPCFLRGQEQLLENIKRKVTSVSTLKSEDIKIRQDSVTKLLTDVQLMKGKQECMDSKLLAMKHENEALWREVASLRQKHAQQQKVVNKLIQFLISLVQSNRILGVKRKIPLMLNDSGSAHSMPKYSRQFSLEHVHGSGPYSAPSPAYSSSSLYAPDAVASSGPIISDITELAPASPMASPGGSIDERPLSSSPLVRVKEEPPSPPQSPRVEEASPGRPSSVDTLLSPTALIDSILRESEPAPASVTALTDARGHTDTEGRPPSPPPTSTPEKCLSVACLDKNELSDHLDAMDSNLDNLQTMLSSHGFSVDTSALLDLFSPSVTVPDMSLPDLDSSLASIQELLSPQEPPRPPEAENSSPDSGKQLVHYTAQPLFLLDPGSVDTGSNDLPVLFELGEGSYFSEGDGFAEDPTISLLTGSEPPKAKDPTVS
Outline: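 Reporter mRNA induction in HepG2 is measured 24 h after dosing, using transiently transfected multiplexed cis-regulated reporter units. Signal comes from capillary electrophoresis of labelled RT-PCR products, with DMSO as negative control.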

[8] = ATG_MRE_CIS: Attagene CIS-FACTORIAL HepG2 Assay for human Metal Responsive Element (MRE) (AID 2282954); settings: HepG2 MRE cis-reporter transcription, Attagene multiplex; actives raise or lower the signal
Outline: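 Readout: capillary electrophoresis of 6-FAM-labelled, HpaI-digested RT-PCR reporter products. System: HepG2 cells carrying transient multiplexed cis reporters, dosed 24 h. Analysis: bidirectional fit, DMSO baseline.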

[9] = ATG_PBREM_CIS: Attagene CIS-FACTORIAL HepG2 Assay for human Phenobarbital-responsive Enhancer Module (PBREM) (AID 2282955); settings: HepG2 PBREM cis-reporter, Attagene multiplexed transcription; actives raise or lower the signal
Outline: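 Reporter mRNA read by RT-PCR, 6-FAM primer extension, HpaI digestion and capillary electrophoresis. Transfected HepG2 cells, 24 h compound exposure. Gain or loss of signal fitted bidirectionally relative to DMSO baseline.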

[10] = ATG_PXRE_CIS: Attagene CIS-FACTORIAL HepG2 Assay for human Pregnane X Receptor Element (PXRE) (AID 2282957); settings: HepG2 Attagene CIS-FACTORIAL PXRE reporter, mRNA; actives raise or lower the signal
Outline: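 Using HepG2 transfected with multiple reporter transcription units, endogenous factor-driven transcription was scored as reporter mRNA after 24 h exposure.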

[11] = ATG_PPRE_CIS: Attagene CIS-FACTORIAL HepG2 Assay for human Peroxisome Proliferator-activated Response Element (PPRE) (AID 2282958); settings: HepG2 PPRE cis-element reporter, Attagene transcription factor profiling; actives raise or lower the signal
Outline: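 Read-out: fluorescent reporter mRNA fragments resolved by capillary electrophoresis after RT-PCR. HepG2 cells carried transiently transfected PPRE-driven cis reporter constructs and were dosed for 24 h; gain or loss of signal fitted relative to DMSO.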

[12] = ATG_RORE_CIS: Attagene CIS-FACTORIAL HepG2 Assay for human RAR-related Orphan Receptor Element (RORE) (AID 2282959); settings: HepG2 Attagene cis-factorial RORE reporter, mRNA; actives raise or lower the signal
Outline: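 Readout: fluorescent reporter mRNA by RT-PCR plus capillary electrophoresis, 24 h after dosing transfected HepG2 cells. Endogenous transcription factor activity on a cis promoter element is measured. Gain or loss of signal fitted against DMSO.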

[13] = ATG_Sox_CIS: Attagene CIS-FACTORIAL HepG2 Assay for human SRY-box transcription factor (SOX) (AID 2282960); settings: HepG2 Attagene cis-factorial SOX reporter, mRNA; actives raise or lower the signal
Outline: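 Read-out: fluorescent RT-PCR products of SOX1-linked reporter transcripts resolved by capillary electrophoresis, fitted bidirectionally against DMSO. Transiently transfected HepG2 cells, 24 h after chemical exposure, endogenous transcription factor activity.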

[14] = biological target: Transcription factor Sp1 (Homo sapiens) (UniProt P08047); experiment: ATG_Sp1_CIS: Attagene CIS-FACTORIAL HepG2 Assay for human Specificity Protein 1 (Sp1) (AID 2282961); settings: HepG2 Sp1 cis-reporter transcription, actives raise or lower the signal
Sequence of Transcription factor Sp1 (Homo sapiens) (P08047 whole entry, looked up): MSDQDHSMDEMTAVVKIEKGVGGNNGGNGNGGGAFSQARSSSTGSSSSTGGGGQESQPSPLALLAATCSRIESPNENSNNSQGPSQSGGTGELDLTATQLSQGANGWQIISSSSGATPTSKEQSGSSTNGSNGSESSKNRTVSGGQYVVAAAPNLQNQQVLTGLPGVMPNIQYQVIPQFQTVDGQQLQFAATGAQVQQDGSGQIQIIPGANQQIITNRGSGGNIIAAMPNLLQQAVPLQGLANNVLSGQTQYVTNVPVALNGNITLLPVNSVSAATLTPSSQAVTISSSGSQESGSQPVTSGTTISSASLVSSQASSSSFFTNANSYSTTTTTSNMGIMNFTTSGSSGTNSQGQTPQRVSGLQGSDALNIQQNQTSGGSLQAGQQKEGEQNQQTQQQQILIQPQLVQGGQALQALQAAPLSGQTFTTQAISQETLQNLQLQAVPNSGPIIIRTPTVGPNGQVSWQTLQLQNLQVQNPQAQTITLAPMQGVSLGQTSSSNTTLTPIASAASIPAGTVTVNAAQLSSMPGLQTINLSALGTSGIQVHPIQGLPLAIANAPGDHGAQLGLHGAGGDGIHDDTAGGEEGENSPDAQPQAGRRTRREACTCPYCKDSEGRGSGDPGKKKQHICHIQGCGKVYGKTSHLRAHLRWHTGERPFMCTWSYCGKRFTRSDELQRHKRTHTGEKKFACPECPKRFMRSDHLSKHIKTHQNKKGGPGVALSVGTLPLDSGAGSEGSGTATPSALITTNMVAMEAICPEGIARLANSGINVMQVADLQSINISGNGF
Outline: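 Read-out: fluorescence of 6-FAM-labeled, HpaI-digested RT-PCR products separated by capillary electrophoresis. HepG2 cells carried transfected cis-element reporter units and were exposed to chemicals for 24 h; gain or loss of signal fitted relative to DMSO.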

[15] = ATG_SREBP_CIS: Attagene CIS-FACTORIAL HepG2 Assay for human Sterol Regulatory Element Binding (SREBP) (AID 2282962); settings: HepG2 Attagene cis-factorial SREBP reporter, mRNA; actives raise or lower the signal
Outline: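 Endogenous SREBP activity read as cis-element-driven reporter transcript in transiently transfected HepG2, 24 h post-dosing; quantified via RT-PCR plus capillary electrophoresis of fluorescent fragments. Gain or loss of signal fitted relative to DMSO baseline.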

[16] = biological target: Signal transducer and activator of transcription 3 (Homo sapiens) (UniProt P40763); experiment: ATG_STAT3_CIS: Attagene CIS-FACTORIAL HepG2 Assay for human Signal Transducer and Activator of Transcription 3 (STAT3) (AID 2282963); settings: HepG2, Attagene cis-factorial STAT3 reporter transcription; actives raise or lower the signal
Sequence of Signal transducer and activator of transcription 3 (Homo sapiens) (P40763 whole entry, looked up): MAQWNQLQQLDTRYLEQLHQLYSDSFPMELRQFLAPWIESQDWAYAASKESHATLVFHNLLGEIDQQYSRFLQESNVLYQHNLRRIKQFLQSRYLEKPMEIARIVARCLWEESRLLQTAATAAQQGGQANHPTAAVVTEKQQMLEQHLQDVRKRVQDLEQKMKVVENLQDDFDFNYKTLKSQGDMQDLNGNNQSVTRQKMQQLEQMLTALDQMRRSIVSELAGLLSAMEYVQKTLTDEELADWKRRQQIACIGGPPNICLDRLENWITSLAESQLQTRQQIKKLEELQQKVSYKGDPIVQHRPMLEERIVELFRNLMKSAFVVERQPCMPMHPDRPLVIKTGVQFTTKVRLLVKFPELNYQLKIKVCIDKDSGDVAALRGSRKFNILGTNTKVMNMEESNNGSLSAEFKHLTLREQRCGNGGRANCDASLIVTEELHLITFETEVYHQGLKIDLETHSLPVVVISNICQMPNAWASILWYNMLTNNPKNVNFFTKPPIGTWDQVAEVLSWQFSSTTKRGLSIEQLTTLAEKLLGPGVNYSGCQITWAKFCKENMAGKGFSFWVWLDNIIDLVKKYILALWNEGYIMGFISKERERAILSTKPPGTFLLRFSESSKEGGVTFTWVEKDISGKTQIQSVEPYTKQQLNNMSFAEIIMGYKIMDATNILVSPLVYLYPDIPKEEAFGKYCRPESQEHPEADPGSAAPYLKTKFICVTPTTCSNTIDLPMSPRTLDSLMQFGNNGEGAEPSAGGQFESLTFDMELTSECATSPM
Outline: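 Uses human liver HepG2 transiently carrying cis-regulated reporter transcription units. Following 24 h dosing, reporter mRNA induction was detected by RT-PCR and capillary electrophoresis, analysed bidirectionally versus DMSO.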

[17] = ATG_TA_CIS: Attagene CIS-FACTORIAL HepG2 Assay for human TA Basal Promoter (AID 2282964); settings: HepG2 Attagene CIS-factorial TA basal promoter reporter; actives raise or lower the signal
Outline: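 Cis-factorial format in HepG2: reporters report endogenous factors, not chimeric Gal4 fusions. After 24 h treatment, reporter transcripts were measured by RT-PCR-capillary electrophoresis fluorescence, analysed bidirectionally versus DMSO.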

[18] = ATG_TCF_b_cat_CIS: Attagene CIS-FACTORIAL HepG2 Assay for human T-Cell-Factor with beta-catenin (TCF/b-cat) (AID 2282965); settings: HepG2 TCF/beta-catenin cis-reporter transcription, actives raise or lower the signal
Outline: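 HepG2 cells transiently transfected with multiple cis-promoter-regulated reporter transcription units, so endogenous transcription factor activity is measured. Reporter mRNA read 24 hours after dosing by RT-PCR, fluorescent labelling and capillary electrophoresis; bidirectional fitting against DMSO.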

[19] = ATG_TAL_CIS: Attagene CIS-FACTORIAL HepG2 Assay for human TAL Basal Promoter (AID 2282966); settings: HepG2 Attagene cis-factorial TAL promoter reporter; actives raise or lower the signal;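 note: background control endpoint measuring basal TAL promoter reporter mRNA not a specific factor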
Outline: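 After 24 hours of chemical exposure, transfected HepG2 cells yielded RNA that was converted to 6-FAM-labelled, HpaI-digested reporter fragments for capillary electrophoresis. Values derive from bidirectional fitting against DMSO controls.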

[20] = biological target: Paired box protein Pax-6 (Homo sapiens) (UniProt P26367); experiment: ATG_Pax6_CIS: Attagene CIS-FACTORIAL HepG2 Assay for human Paired Box 6 (PAX6) (AID 2282956); settings: HepG2 CIS-FACTORIAL PAX6 reporter transcription, RNA readout; actives raise or lower the signal
Sequence of Paired box protein Pax-6 (Homo sapiens) (P26367 whole entry, looked up): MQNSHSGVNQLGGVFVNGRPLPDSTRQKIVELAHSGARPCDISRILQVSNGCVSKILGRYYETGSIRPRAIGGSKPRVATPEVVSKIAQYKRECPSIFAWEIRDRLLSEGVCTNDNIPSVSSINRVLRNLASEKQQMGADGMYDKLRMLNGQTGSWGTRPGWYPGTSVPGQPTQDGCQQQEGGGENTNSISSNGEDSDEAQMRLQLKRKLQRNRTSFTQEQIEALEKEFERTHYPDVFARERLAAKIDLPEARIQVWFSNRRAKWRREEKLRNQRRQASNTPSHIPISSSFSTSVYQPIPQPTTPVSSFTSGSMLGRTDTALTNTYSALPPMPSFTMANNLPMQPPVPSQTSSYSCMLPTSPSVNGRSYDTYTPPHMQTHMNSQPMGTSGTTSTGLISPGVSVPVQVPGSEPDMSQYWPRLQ
Outline: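 Read-out is reporter transcript level, measured by RT-PCR with fluorescent primer extension and capillary electrophoresis after 24 h dosing of transfected HepG2 cells. Activity in either direction fitted relative to DMSO control.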

Measured: AC50

CCCN(CCC)c1c([N+](=O)[O-])cc(C(F)(F)F)c(N)c1[N+](=O)[O-]
active: [5] 13 µM | [6] 50 µM | [7] 81 µM | [8] 32.5 µM | [9] 29.7 µM | [10] 1.29 µM | [14] 28.9 µM
not listed: [20]
inactive: all other assays above

N#CSCSc1nc2ccccc2s1
active: [2] 3.07 µM | [7] 18.1 µM | [10] 3.49 µM | [11] 2.81 µM | [14] 17.8 µM | [18] 1.99 µM
inactive: [1] | [2] | [4] | [5] | [6] | [7] | [8] | [9] | [10] | [11] | [12] | [13] | [14] | [15] | [17] | [18]

CN(C)C(=O)Nc1ccc(Cl)c(Cl)c1
inactive: [1] | [2] | [4] | [5] | [6] | [7] | [8] | [9] | [20] | [11] | [12] | [13] | [14] | [15] | [17] | [18] | [19]
active: [5] 62.6 µM | [8] 77.4 µM | [10] 11.4 µM and 25.4 µM | [11] 37 µM | [12] 100 µM | [14] 180 µM

CCCCOC(=O)C(C)Oc1ccc(Oc2ccc(C(F)(F)F)cn2)cc1 (configuration not stated)
active: [10] 56.4 µM | [11] 50 µM
not listed: [20]
inactive: all other assays above

CCOC(=O)[C@H](C)Oc1ccc(Oc2nc3ccc(Cl)cc3o2)cc1
active: [11] 50 µM
not listed: [12] | [16]
inactive: all other assays above

COCCO
active: [10] 24.7 µM
inactive: [1] | [2] | [3] | [4] | [5] | [6] | [7] | [8] | [9] | [10] | [11] | [12] | [13] | [14] | [15] | [17] | [18]

CC(=O)S[C@@H]1CC2=CC(=O)CC[C@]2(C)[C@H]2CC[C@@]3(C)[C@@H](CC[C@@]34CCC(=O)O4)[C@H]12
inactive: [1] | [2] | [4] | [5] | [6] | [7] | [8] | [9] | [10] | [11] | [12] | [13] | [14] | [15] | [17] | [18]
active: [2] 48.9 µM and 26.1 µM and 48.1 µM | [7] 171 µM | [8] 76.9 µM [middle of 4 runs] | [10] 7.65 µM [middle of 4 runs] | [11] 2.4 µM | [14] 26.3 µM and 4.58 µM | [15] 100 µM | [17] 182 µM | [18] 39.1 µM

CCOC(=O)C(C)Oc1ccc(Oc2nc3ccc(Cl)cc3o2)cc1 (configuration not stated)
not listed: [12] | [16] | [20]
inactive: all other assays above

COC(=O)c1ccccc1S(=O)(=O)NC(=O)Nc1nc(OC(F)F)cc(OC(F)F)n1
active: [10] 33.2 µM
not listed: [3] | [16] | [19]
inactive: all other assays above

O=C(c1ccccc1)C1CCCCC1
active: [9] 53.2 µM | [10] 26.9 µM [middle of 4 runs] | [11] 31.5 µM and 67.1 µM
inactive: [1] | [2] | [4] | [5] | [6] | [7] | [8] | [9] | [20] | [11] | [12] | [13] | [14] | [15] | [17] | [18]
